This is one part of a sample in which hits are shown more often than they occur.
RmlC RmlD mix: mixture blocks RmlC and RmlD coupled enzyme activity; RmlC/RmlD coupled enzyme inhibition, 384-well mixture HTS; hit rate 0.39% among 110,000; inhibition, % at 5.5 µM; in the data active = inhibition above about 30%, passing the limit was not always enough
RT RNaseH block: inhibitors of HIV-1 reverse transcriptase RNase H | P04585 | RT-RNase H RNA/DNA duplex cleavage, fluorescence | inhibition, % at 10 µM | hit rate 1.9% among 65,000; in the data active = inhibition above about 50%
* hit, by the source's call.

How did CNS(=O)(=O)c1cccc2nsnc12 do in these assays?
RT RNaseH block: -6.5

What do the screens show for `Cc1cc(C)c2c(n1)nn1c(NCCOCCO)cc(C)nc21`?
RmlC RmlD mix: 44.1*; RT RNaseH block: -8.7

How did CC(=O)Nc1c(C(=O)O)oc2ccc(Cl)cc12 do in these assays?
RT RNaseH block: 1.6

How did CC(=O)OCC(=O)NCc1ccc2c(c1)OCO2 do in these assays?
RmlC RmlD mix: 3.9; RT RNaseH block: 3.8

How did CC(C(=O)NCC1CCCO1)n1cccc1C(=O)c1ccccc1 (stereo unspecified) do in these assays?
RmlC RmlD mix: 10.1; RT RNaseH block: -8.2

What do the screens show for `CCOC(=O)CSc1nc2cc(C)cc(C)c2cc1C#N`?
RmlC RmlD mix: 7.3; RT RNaseH block: 10.2

What do the screens show for `CC(C)CC1C(C#N)=C(N)SC(N)=C1C#N`?
RmlC RmlD mix: -11.4; RT RNaseH block: 51.0*

What do the screens show for `C=CCOC(=O)N1CCN(c2cccc(C(F)(F)F)c2)CC1`?
RmlC RmlD mix: 3.2; RT RNaseH block: -6.3

Results for O=C1CC(N2CCOCC2)C(=O)N1c1cccc(Cl)c1 (stereo unspecified) ?
RmlC RmlD mix: -16.9; RT RNaseH block: 5.6

What do the screens show for `CCOc1ccc2nc(NC(=O)c3ccoc3C)sc2c1`?
RmlC RmlD mix: 5.8; RT RNaseH block: 5.1

What do the screens show for `COc1ccc(OC)c(NC(=O)C23CCC(C)(C(=O)C2)C3(C)C)c1` (stereo unspecified)?
RmlC RmlD mix: -13.5; RT RNaseH block: -3.2

Results for C[C@H](NC(CCc1ccccc1)C(=O)O)C(=O)N1CCC[C@H]1C(=O)O (stereo partly specified) ?
RmlC RmlD mix: -10.0

Results for O=C(Nc1nnc(C2CC2)s1)C1Cc2ccccc2CN1S(=O)(=O)c1cccs1 (stereo unspecified) ?
RmlC RmlD mix: -13.5; RT RNaseH block: 58.9*

What do the screens show for `OCc1nc2ccccc2n1C/C=C/c1ccccc1`?
RmlC RmlD mix: -2.3; RT RNaseH block: 1.4

Results for COc1ccccc1C1c2c(oc3ccc(Cl)cc3c2=O)C(=O)N1c1cc(C)on1 (stereo unspecified) ?
RT RNaseH block: 51.3*

What do the screens show for `CCOCCCn1c(=N)c(C(=O)Nc2cc(C)on2)cc2c(=O)n3ccccc3nc21`?
RT RNaseH block: -13.6

What do the screens show for `CC(C)Oc1ccc(CSc2nnc3n(C)c(=O)c4c5c(sc4n23)CCCC5)cc1`?
RmlC RmlD mix: -10.3; RT RNaseH block: 9.2

What do the screens show for `O=C(NCc1ccco1)c1ccc2c(=O)n(CCC3=CCCCC3)c(=O)[nH]c2c1`?
RmlC RmlD mix: 5.4; RT RNaseH block: 51.8*

Results for C1CNCCNCCCNCCNC1 ?
RT RNaseH block: -3.7

Results for COCCOC(=O)c1c(C)nc(SCC(=O)Nc2ccc(OC)cc2)c(C#N)c1-c1ccco1 ?
RmlC RmlD mix: 25.1; RT RNaseH block: -2.1

What do the screens show for `CCOc1ccccc1C(=O)OCC(=O)Nc1ccc(N2CCCCC2)cc1`?
RmlC RmlD mix: 4.1

How did O=C1C(Cl)=C(N2CCCCCC2)C(=O)N1c1ccccc1 do in these assays?
RmlC RmlD mix: 6.5; RT RNaseH block: 56.8*

What do the screens show for `C=CCc1cc(/C=N/NC(=O)CSc2nnc(CCCc3ccc(OC)cc3)o2)cc(OC)c1O`?
RmlC RmlD mix: -5.9

What do the screens show for `CCOC(=O)c1sc(=S)n(CC)c1N`?
RmlC RmlD mix: 6.2; RT RNaseH block: -9.6

Results for C=CCn1c(Cc2nc3ccc(Cl)cc3[nH]2)n[nH]c1=S ?
RmlC RmlD mix: 12.4; RT RNaseH block: 58.0*

Results for C=CCNC(=O)c1sc(=S)n(-c2ccc(C(=O)OCC)cc2)c1N ?
RmlC RmlD mix: -1.3; RT RNaseH block: 75.8*

What do the screens show for `CC(=O)Cc1nsc(NC(=O)c2ccc(-c3cccc(C(F)(F)F)c3)o2)n1`?
RmlC RmlD mix: 62.4; RT RNaseH block: 1.0

Results for O=S(=O)(NCCSc1ccccc1)c1cccs1 ?
RmlC RmlD mix: 4.6; RT RNaseH block: -53.1

How did CCOC(=O)c1sc2nc(N3CCCC3)c3c(c2c1N)CC(C)(C)OC3 do in these assays?
RmlC RmlD mix: 45.1*; RT RNaseH block: 6.5

What do the screens show for `CC1OC(Oc2ccc3ccc(=O)oc3c2-c2c(O)ccc3cc(Oc4ccc5ccc(=O)oc5c4)c(=O)oc23)C(O)C(O)C1O` (stereo unspecified)?
RmlC RmlD mix: -9.9

How did Cc1ccc(C)c(OCC(=O)Nc2nonc2NC(=O)COc2cc(C)ccc2C)c1 do in these assays?
RmlC RmlD mix: 1.4; RT RNaseH block: 72.9*

What do the screens show for `Cc1csc(NC(=O)c2cc3c(s2)-c2ccccc2OC3)n1`?
RmlC RmlD mix: -9.1; RT RNaseH block: 39.9

Results for CCOC(=O)c1cnn(-c2nc(SC)nc3sc4c(c23)CCC4)c1N ?
RmlC RmlD mix: 12.9; RT RNaseH block: 55.1*

Screening data (PubChem BioAssay)
